# According to PubChem BioAssay AID2501 (Southern Research Specialized Biocontainment Screening …, 2010):
# Among all 2,200 compounds or so, about 1,200 (55%) were called active. No cut-off is given here; in the data, nearly all actives have IC50 up to about 92 µM. The set was probably picked from earlier hits. The list shows a part of the results.
# Test: counter assay for TAg ATPase ADP read-out – biochemical, ADP-Hunter, fluorescence, counter-screen (AID 2501);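 note: purified T antigen ATPase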
# Conditions: series mostly up to 100 µM
row,Structure (SMILES),IC50
1,Cc1sc2nc(CSc3ccc([N+](=O)[O-])cc3)[nH]c(=O)c2c1C,inactive
2,CN(C)c1ccc(NC(N)=S)cc1,3.1 µM (active)
3,CCOc1cc(/C=C2\C(=O)ON=C2c2ccccc2)cc(Br)c1O,inactive
4,COc1ccc(CCNc2ccc(C(CC(N)=O)NC(=O)Cc3ccc(Br)cc3)cc2[N+](=O)[O-])cc1 (stereo unspecified),inactive
5,Cc1c(C)n(Cc2ccccc2)c2ncnc(NN)c12,inactive
6,CCOC(=O)c1cc(-c2ccc(N)cc2)sc1N,5.53 µM (active)
7,C=CCN1CCN(C(=O)c2c(-c3ccccc3)noc2C)CC1,inactive
8,O=[N+]([O-])c1c(Nc2ccc(O)cc2)cc(Cl)c2nonc12,26.9 µM (active)
9,CCCCOC(=O)c1ccc(NC(=O)CSc2nnnn2C)cc1,inactive
10,O=C(CCSc1ccccc1)Nc1ncccn1,inactive
11,c1coc(-c2nc(-c3ccco3)c(-c3ccco3)nc2-c2ccco2)c1,inactive
12,O=C(COc1ccc2ccccc2c1)Nc1ccc(Cc2ccncc2)cc1,inactive
13,COc1cc(/C=C2\S/C(=N/S(=O)(=O)c3ccc(C)cc3)NC2=O)c([N+](=O)[O-])cc1OC,inactive
14,Cc1cc(C)nc(SSc2nc(C)cc(C)n2)n1,inactive
15,CCn1c(SCc2ccc(C(=O)Nc3nccs3)cc2)nnc1-c1ccc(NC(C)=O)cc1,inactive
16,CCOc1c(Br)cc(CNc2ccc(N3CCOCC3)cc2)cc1OC,6.04 µM (active)
17,CCOC(=O)CNc1c(-c2ccc(O)cc2)nc2ccccn12,4.76 µM (active)
18,ClCC1=Nc2cccc3cccc(c23)N1,4.21 µM (active)
19,Cn1cccc1/C=N/NC(=O)c1cccc(OC(F)(F)C(F)F)c1,inactive
20,Fc1cccc(Cl)c1Cn1nnc(-c2ccc(N3CCOCC3)cc2)n1,inactive
21,Cc1cc(C)c2c(CCl)cc(=O)oc2c1,inactive
22,COCCn1nnnc1C(c1cc2cc(OC)c(OC)cc2[nH]c1=O)N1CCN(c2ccc(O)cc2)CC1 (stereo unspecified),8.81 µM (active)
23,COc1cc(/C=N/NC(=O)NC2CCCCC2)ccc1O,3.75 µM (active)
24,COc1cc(/C=N\NC(=O)C2CC3C=CC2C3)ccc1O (stereo unspecified),7.58 µM (active)

row,Structure (SMILES),IC50
1,CN(C)c1ccc(NC(=O)Cn2ncn3c(cc4ccccc43)c2=O)cc1,10.4 µM (active)
2,C=CCSC1=NC(=O)/C(=C/c2cccs2)S1,inactive
3,O=C1CCCC2=C1Sc1ccccc1N2,7.55 µM (active)
4,O=C(C1=C[C@@H](c2ccc(Br)cc2)C[C@@H](OCCCCO)O1)N1CCOCC1,inactive
5,O=C(Nc1nc(-c2ccco2)c(-c2ccco2)s1)c1ccco1,inactive
6,Cc1ccccc1-n1sc2cc(F)ccc2c1=O,49.1 µM (active)
7,COc1cc2c(cc1OC)C[N+](C)(C)CC2,72.6 µM (active)
8,COc1ccccc1N/C=C/C(=C(C#N)C#N)N(C)C,inactive
9,Nc1ccc(Sc2ccccc2CC(=O)O)cc1,16.9 µM (active)
10,COc1cc(/C=C2\SC(N)=NC2=O)ccc1O,4.85 µM (active)
11,C[C@@H]1O[C@@H](OC2C(O)C(OCCc3ccc(O)c(O)c3)OC(CO)C2OC(=O)/C=C/c2ccc(O)c(O)c2)[C@H](O)[C@H](O)[C@H]1O (stereo partly specified),6.02 µM (active)
12,COc1ccc(-c2cc(=O)oc3c(O)c(O)ccc23)cc1,8.96 µM (active)
13,COc1ccc(Nc2nc(-c3ccc4c(c3)NC(=O)CO4)cs2)cc1,inactive
14,COc1cc(/C(C)=N/NC(=O)CSc2nnc(C)s2)ccc1O,8.44 µM (active)
15,CC(=O)Oc1cc2oc(=O)cc(C)c2cc1OC(C)=O,10.8 µM (active)
16,CC(C)(C)n1nnnc1C(c1ccncc1)N1CCN(c2ccc(O)cc2)CC1 (stereo unspecified),6.75 µM (active)
17,CN(C)c1ccc(NC(=O)c2ccc3nc[nH]c3c2)cc1,3.67 µM (active)
18,CC1(C)CC(=O)C(C=Nc2ccc(O)cc2)=C(O)C1,2.78 µM (active)
19,COc1cccc(C2C(C(C)=O)=C(O)C(=O)N2CCNCCO)c1 (stereo unspecified),inactive
20,CC1=C(C)CS(=O)N(S(=O)(=O)c2ccccc2)C1 (stereo unspecified),inactive
21,O=c1c(-c2ccc([N+](=O)[O-])cc2)coc2c(O)c(O)ccc12,11.1 µM (active)
22,Oc1ccc(-c2cn3ccccc3n2)cc1O,5.62 µM (active)
23,N=c1c[n+](N2CCOCC2)[n-]o1,inactive
24,CN(Cc1ccno1)Cc1cn(C)nc1-c1ccc(Oc2ccccc2)cc1,inactive

row,Structure (SMILES),IC50
1,COc1ccc(NC(=O)c2c(Cl)cnn2C)c(C)c1,inactive
2,COc1ccc(N2CCC(CNC(=S)Nc3ccc(C)cc3C)C2)cc1 (stereo unspecified),10.7 µM (active)
3,Cc1cnc(C(=O)Nc2ccc(S(=O)(=O)NCC(C)C)cc2)cn1,inactive
4,Cc1ccc(CNc2ccc(N3CCOCC3)cc2)cc1,3.89 µM (active)
5,CSc1ncc(CN2CCCC(C(=O)Nc3ccc(-c4ccco4)cc3)C2)cn1 (stereo unspecified),inactive
6,O=C1NN(c2ccccc2)C(=O)/C1=C\c1ccc(-c2cc([N+](=O)[O-])ccc2O)o1,6.89 µM (active)
7,O=C(NO)c1ccc(C(=O)N(C2CCCCC2)C2CCCCC2)cc1,inactive
8,CSc1nnc(-c2ccc(O)cc2)n1C,27.5 µM (active)
9,Cc1nc(N)sc1N=Nc1c(C)n(C)n(-c2ccccc2)c1=O,10.3 µM (active)
10,CCn1cnc2cc(NCc3cccc(OC)c3O)ccc21,3.71 µM (active)
11,Nc1ccccc1-c1nc2ccccc2s1,inactive
12,Clc1cc(NCc2cccs2)ccc1N1CCOCC1,31.5 µM (active)
13,C=CCn1c(=S)[nH]c2scc(-c3ccco3)c2c1=O,26.9 µM (active)
14,O=C(CSc1nc2ccccc2o1)N/N=C/c1ccc(O)c(O)c1,7.74 µM (active)
15,CC(C)CCNC(=O)CCCc1ccccc1,inactive
16,COc1cc(/C=N/NC(=O)c2ccoc2C)cc(OC)c1O,18.5 µM (active)
17,Oc1ccc(C2=Nn3c(nnc3-c3ccco3)SC2)cc1O,4.93 µM (active)
18,C[C@]12CC[C@@H]3c4cc(O)c(O)cc4CC[C@H]3[C@@H]1CC[C@@H]2O,inactive
19,CCCc1nc2ccccc2c(=O)n1/N=C/c1ccc(O)c(O)c1,10.5 µM (active)
20,CCOc1ccccc1NC(=S)N1CCN(c2ccc(O)cc2)CC1,6.75 µM (active)
21,CCOC(=O)c1c(NC(C)=O)sc2c(O)c(Br)cc(Br)c12,28.4 µM (active)
22,C#CCOCCOCCOCCNc1nc(N2CCN(C(=O)CCCCCCCCCCNC(=O)[C@H]([C@@H](C)CC)n3cc(CCCCN=C(N)N)nn3)CC2)nc(N2CCN(C(=O)CCCCCCCCCCNC(=O)[C@H]([C@@H](C)CC)n3cc(CCCCN=C(N)N)nn3)CC2)n1,inactive
23,CCOc1cc(N2CCOCC2)c(OCC)cc1NC(C)C(=O)N1CCC(C)CC1 (stereo unspecified),5.37 µM (active)
24,COc1cc(/C=N/N2C(=O)C3C4C=CC(CC4)C3C2=O)ccc1O (stereo unspecified),5.67 µM (active)

row,Structure (SMILES),IC50
1,Cc1c(/C=N/NC(=O)c2ccc(O)cc2)c2ccccn2c1C(=O)c1ccc(F)cc1,inactive
2,COc1ccc(-n2c(=S)[nH]c3cc(C(=O)NCc4ccco4)ccc3c2=O)c(OC)c1,inactive
3,COc1ccc(NN=Nc2nc3c([nH]2)c(=O)n(C)c(=O)n3C)cc1,25.4 µM (active)
4,CO[C@@H]1O[C@@H]2COC(c3ccccc3)O[C@@H]2[C@@H](OC)[C@@H]1O (stereo partly specified),inactive
5,CSC1=NSC2=NC(=O)/C(=C\c3coc4ccccc4c3=O)C(=N)N12,inactive
6,CN(C)c1ccc(NC(=S)NCC2CCCO2)cc1 (stereo unspecified),7.16 µM (active)
7,Cc1ccc2c(c1)C(c1ccccc1)N(C(=O)c1ccc(S(=O)(=O)N3CCOCC3)cc1)CC(=O)N2 (stereo unspecified),inactive
8,CC/C(=N\NC(=O)CCC(=O)NCc1ccccc1)c1ccc(O)cc1,9.43 µM (active)
9,COc1ccccc1-n1c(-c2cc(-c3ccco3)[nH]n2)n[nH]c1=S,inactive
10,O=C(Nc1ccc(O)cc1)/C(=C\c1cccs1)NC(=O)c1ccccc1,8.43 µM (active)
11,CCOC(=O)CC(=O)CSc1nc(N)c(C#N)c(-c2ccc(Cl)cc2)c1C#N,inactive
12,CCCc1cc(C(N)=O)c(NC(=O)c2ccoc2C)s1,inactive
13,O=[N+]([O-])c1cc([N+](=O)[O-])c2cccnc2c1Oc1ccccc1O,21.8 µM (active)
14,CCCCN(CC)Cc1ccc(CNC(=S)Nc2ccc(C)cc2Cl)o1,inactive
15,Nc1nc(Sc2c([N+](=O)[O-])cc(C(F)(F)F)cc2[N+](=O)[O-])n[nH]1,inactive
16,COc1ccc(N=Nc2c(N)n[nH]c2N)cc1,6.12 µM (active)
17,O=C1c2ccccc2S(=O)(=O)c2cc(C(=O)N3CCC(N4CCCC4)CC3)ccc21,inactive
18,N#CC1=C(N)C2=C(N3CCCCC3)CCCC2C1(C#N)C#N (stereo unspecified),8.2 µM (active)
19,CC1C=CCC2C(=O)N(c3cc(Cl)ccc3O)C(=O)C12 (stereo unspecified),inactive
20,O=C(Nc1ccc2[nH]c(=O)[nH]c2c1)c1cccc([N+](=O)[O-])c1,inactive
21,Nc1nc2ccc(S(=O)(=O)N3CCCCC3)cc2s1,inactive
22,COc1cc(/C=N/NC(=O)c2nc(C)cc(C)n2)ccc1O,2.74 µM (active)
23,C[C@@H]1NC(=O)[C@H](CCC(N)=O)NC(=O)c2cc([N+](=O)[O-])cc(I)c2NCC[C@@H](C(N)=O)NC1=O,inactive
24,Oc1ccc(Nc2nc(NCC3CCCO3)c3ccccc3n2)cc1 (stereo unspecified),5.81 µM (active)
